Screening results as filed in PubChem.
In the library only some 11% were active in any assay of this set; here they are far more common.
IMPase Li inh – qHTS Assay for Identifying the Cell-Membrane Permeable IMPase Inhibitors: Potentiation with Lithium; CHO-M1 cells, IP1 TR-FRET (IP-One), carbachol + lithium; Potency, µM (series often up to 59.4 µM), for the others: at the highest dose activity, negative = IMPase inhibition, hits mostly inhibitors; 0.35% of 210,000 active; AID 1457, 2008; active = well fitted curve in the direction sought with a large enough effect; inconclusive = small, poorly fitted or top-dose-only effect, or another doubt; inactive = no such curve, though single readings can be large; an effect the other way counts as inactive or inconclusive;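 also: IP1 builds up when IMPase is blocked and the TR-FRET signal falls; potency is read from the fitted curve at half-maximal effect; plate controls were basal vehicle for no effect and high inhibitor control for full effect; nearly all actives have a fitted effect of over 50% in size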
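CHO-M1, 2000 cells/well, 16–30 h culture; cpd + low Li+, 30 min 37C; lysis with d2-IP1/Eu-anti-IP1 Ab, 10 min RT; TR-FRET 665/620 ratio and 620 channel; AC50 via Hill.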
IMPase cell inh – qHTS Assay for Identifying the Cell-Membrane Permeable IMPase Inhibitors. inhibition (IP1 accumulation), % at 46.1 µM. CHO-M1 cells, IP1 accumulation, HTRF TR-FRET ratio. AID 901, 2007. 120,000 tested, under 10 active; active = well fitted curve in the direction sought with a large enough effect in the signal ratio, not every such curve was filed as active; inconclusive = small, poorly fitted or top-dose-only effect, or a change in a side signal; inactive = no such curve, though single readings can be large or run the other way; the % refers to the signal ratio;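 also: cells stimulated with carbachol in lithium chloride buffer; plate controls were DMSO basal wells for no effect and reference inhibitor wells for full effect; higher means more IMPase inhibition seen as more IP1 and lower FRET ratio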
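Carbachol-driven Gq signalling in CHO-M1 cells (2000/well) generates IP1. Compounds that block IMPase raise IP1 and so reduce the FRET signal from Eu-anti-IP1 and d2-IP1 after a 10 min room-temperature lysis.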
12-hLO inh – qHTS Assay for Inhibitors of 12-hLO (12-human lipoxygenase) | Polyunsaturated fatty acid lipoxygenase ALOX12 (Homo sapiens), P18054 | purified 12-hLO, xylenol orange hydroperoxide absorbance | Potency, µM (titrated, usually from 57.1 µM), inactives show top-dose activity change, negative = inhibition, usual class: inhibitors | 0.12% of 150,000 active | AID 1452, 2008; active = well fitted curve in the direction sought with a large enough effect; inconclusive = small, poorly fitted or top-dose-only effect, or another doubt; inactive = no such curve, though single readings can be large; an effect the other way counts as inactive or inconclusive; also: potency is read from the fitted curve at half-maximal effect; nearly all actives have a fitted effect of over 55% in size
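Purified human 12hLO (150 nM), preincubated 15 min with compound, then 40 uM arachidonic acid for 30 min, room temperature, Hepes pH 7.0 with 0.01% Triton X-100. Hydroperoxide detected by ferrous iron/xylenol orange; 573/405 nm absorbance ratio gives reaction progress.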
ALDH1A1 block – qHTS Assay for Inhibitors of Aldehyde Dehydrogenase 1 (ALDH1A1). Aldehyde dehydrogenase 1A1 (Homo sapiens), P00352. Purified ALDH1A1, NADH fluorescence, propionaldehyde substrate. Potency, µM (top dose mostly 75.3 µM), for the others: at the highest dose activity, negative = inhibition, usual class: inhibitors. 7.3% of 220,000 active;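 also: potency is read from the fitted curve at half-maximal effect; plate controls were no enzyme wells and a reference inhibitor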
Target sequence (P00352 whole entry, looked up): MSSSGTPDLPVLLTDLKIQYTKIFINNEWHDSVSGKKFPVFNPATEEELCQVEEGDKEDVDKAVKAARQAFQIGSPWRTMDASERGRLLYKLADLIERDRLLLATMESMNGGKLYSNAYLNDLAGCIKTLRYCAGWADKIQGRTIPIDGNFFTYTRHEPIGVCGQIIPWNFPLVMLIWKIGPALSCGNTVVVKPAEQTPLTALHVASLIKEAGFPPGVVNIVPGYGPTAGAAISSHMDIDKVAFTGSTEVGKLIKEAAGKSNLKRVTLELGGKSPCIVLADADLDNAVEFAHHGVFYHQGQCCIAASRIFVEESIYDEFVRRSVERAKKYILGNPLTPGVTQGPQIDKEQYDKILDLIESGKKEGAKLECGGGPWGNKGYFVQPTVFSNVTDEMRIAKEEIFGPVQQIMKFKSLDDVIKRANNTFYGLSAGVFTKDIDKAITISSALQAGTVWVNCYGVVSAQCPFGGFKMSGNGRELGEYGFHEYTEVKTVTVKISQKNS
PNC assembly inh – High Content Assay for Compounds that inhibit the Assembly of the Perinucleolar Compartment; activity change (PNC), negative = inhibition, % at 10 µM; AID 2417, 2010; PC3M PTB-GFP, PNC prevalence imaging, 16 h; active compounds read low; 3.1% of 140,000 active;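 active = readout at or below -70, meaning at least 70% loss of cells showing the perinucleolar compartment, a nuclear body marking cancer cells; inconclusive = readout between -30 and a set limit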;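 also: plate controls were DMSO wells for no effect and camptothecin positive control wells for full effect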
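Read-out is percentage of cells bearing a perinucleolar compartment, from automated 20x imaging of fixed, Hoechst-stained PC3M PTB-GFP cells. Cells were seeded 4 h, then exposed 16 h to compound (23 nl of library stock) in duplicate plates.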
HPGD block – qHTS Assay for Inhibitors of HPGD (15-Hydroxyprostaglandin Dehydrogenase); purified HPGD, NADH fluorescence kinetic, PGE2 substrate; Potency, µM, for the others: at the top dose activity change, negative = inhibition, most hits filed as inhibitors; 4.3% of 150,000 active; AID 894, 2007; also: potency is read from the fitted curve at half-maximal effect
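20 nM HPGD preincubated 15 min at room temperature with compound in 50 mM Tris-HCl pH 8, 0.01% Tween 20. Started with 1 mM NAD+ and 30 uM prostaglandin E2; NADH fluorescence (360/450 nm) read 5 times over 30-s intervals, last minus first.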
* marks the source's active call; other numbers are inactive results; u = inconclusive; x = not tested or not shown; [ ] = another dose, or the depositor's remark. Unless noted, calls follow the shape of the dose curve; as a rule, active = well fitted inhibition curve with a large enough effect (not every such curve was filed as active); inconclusive = small, poorly fitted or top-dose-only effect, or another doubt; inactive = no such curve, though single readings can be large or run the other way. Unless noted, % is scaled to controls: 0 for no effect and ±100 for the full control effect.

SMILES | IMPase Li inh | IMPase cell inh | 12-hLO inh | ALDH1A1 block | PNC assembly inh | HPGD block
Cc1cc(C)n(C(=O)CCNC(=O)c2ccccc2Br)n1 | -7%[38.3 µM] | -1 | -1% | -1% | 16 | 7.9µM*
COc1ccc(C2c3c(oc4ccccc4c3=O)C(=O)N2c2nc(C)c(C)s2)cc1 (stereo not given) | x | -12 | x | x | x | x
CCc1ccccc1NC(c1nnc(-c2cccc(F)c2)o1)c1ccc(F)cc1Cl (stereo not given) | x | -3 | x | x | x | x
C#CCCCCCCCCCCCC(O)CC(O)COC(C)=O (stereo not given) | 26% | x | -6% | 14µM* | x | -24%
S=c1[nH]nc(-c2ccc3c(c2)OCO3)n1-c1ccccc1 | -14% | -14 | -7% | u | u | u
C=C[C@]1(C)Cc2occ(C)c2C[C@H]1C(=C)C(=O)O | 8% | x | x | 11µM* | x | -5%
CC1(C)CC(=O)C(C=NCc2ccc3c(c2)OCO3)=C(O)C1 | 7%[38.3 µM] | 10 | 0% | -7% | u | -20%
CCCn1c(C)nc2c(NCCCN(CC)CC)nc(C)nc21 | -2% | x | 1% | -5% | x | -5%
C/C(CC(=O)Nc1cccc2c1CCCC2)=N\NC(=O)COc1ccccc1 | -7% | x | -3% | 9.5µM* | 8 | -15%
CCOC(=O)c1c(/N=C/c2cc([N+](=O)[O-])ccc2O)sc(C)c1C | -4% | x | -21% | 20µM* | -12 | -11%
CCCCOc1ccc(C(=O)NNC(=S)NC(=O)CC)cc1 | 13% | x | -18% | -2% | u | -2%
COc1ccc(NC(=O)c2cc([N+](=O)[O-])ccc2N2CCCC2)cc1 | 12% | x | x | 9% | x | x
Clc1ccc(CSCc2ccc(Cl)cc2Cl)c(Cl)c1 | 14% | x | 4%[11.4 µM] | -9%[13.5 µM] | x | -10%
CCOC(=O)c1cnc2ccccc2c1Nc1cccc(C(=O)O)c1 | 7.9µM* | x | x | u | x | x
Cc1ccccc1OCc1nnc(SCC(=O)Nc2ccc3nc(SCC(=O)NC(C)(C)C)sc3c2)n1C | 16%[38.3 µM] | -8 | -4% | u | -13 | -17%
COc1cc([N+](=O)[O-])cc(/C=N/N(CCC#N)C(C)=O)c1O | 5% | x | x | 10µM* | x | x
COc1cc(C=O)ccc1O | 5% | -5 | -2% | 25µM* | x | -15%
CN(C)S(=O)(=O)c1cc(NC(=O)c2cc(=O)[nH]c3ccccc23)ccc1Cl | 5% | x | x | u | x | x
Cc1[nH]n(-c2ccc([N+](=O)[O-])cc2)c(=O)c1C=NCCc1c(C)[nH]c2ccccc12 | 20% | -3 | 4% | 5% | -25 | -23%
CCCN(C/C=C/I)C1CCc2cccc(O)c2C1 (stereo not given) | 6% | x | x | -4% | x | x
CC(C)C1Oc2ccccc2N(CC(=O)N(Cc2ccccn2)C2CC2)C1=O (stereo not given) | 7% | -1 | 3% | 4% | -100* | -8%
Cc1cc(C)c(C#N)c(Sc2ccccc2N)n1 | 3% | x | x | 25µM* | x | x
C#CCn1cc(/C=N/NC(=O)COc2cccc3cccnc23)c2ccccc21 | -1% | x | -2% | 10µM* | 32 | -21%
COc1ccc(NC(=O)Cn2c(=O)n(CC(=O)NCc3ccco3)c(=O)c3ccccc32)cc1OC | 3%[38.3 µM] | -13 | -3% | 9% | -11 | -5%
COC(=O)c1ccccc1NC(=O)COC(C)=O | -13%[38.3 µM] | 0 | -6% | 5.6µM* | 18 | 0%
